Measurements reported in PubChem BioAssay (NCI).
Compounds without any hit were thinned out: in the full panel of roughly 83,000, 20% have a hit.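 Values shown are percent growth following 48 h exposure of cells in 96-well plates to a single concentration of compound; below 10 was considered active.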 Unmarked numbers belong to inactive results. Calls of active or inactive are those of the source.

Key:
Assay in all cases: NCI-60 one-dose screen, 48 h (100 = growth as untreated, 0 = no growth, -100 = all killed)
Conditions in all cases: 10 µM unless noted
[1] = tested on: BT-549 breast
[2] = tested on: MDA-MB-435 melanoma
[3] = tested on: SW-620 colon
[4] = tested on: MCF7 breast
[5] = tested on: HCT-116 colon
[6] = tested on: HCC-2998 colon
[7] = tested on: KM12 colon

Row | SMILES | growth [1] | growth [2] | growth [3] | growth [4] | growth [5] | growth [6] | growth [7]
1 | O=C(CCc1nnc(Cn2ccnc2)o1)c1nc2ccccc2[nH]1 | 114% | 111% | 109% | 106% | 106% | 108% | 111%
2 | COc1ccc(/C=N/NC(=O)c2ccc(S(C)(=O)=O)cc2)cc1OC | 109% | 109% | 99.8% | 92.4% | 89% | 98.5% | 95.8%
3 | COc1cc2cn3c4ccc(O)cc4nc(N)c3c2cc1OC | 20.6% | 12.4% | 26.1% | 6.3% (active) | -50.7% (active) | 27.2% | 37.9%
4 | COc1ccc(/C=C2\COc3ccc(O)c(O)c3C2=O)cc1OC | 29.4% | -0.882% (active) | 4.03% (active) | 13% | -24.8% (active) | 46.1% | 10.4%
5 | COc1cc(/C=C/C(=O)Nc2cccnc2Nc2cc(OC)c(OC)c(OC)c2)cc(OC)c1OC | 96.7% | 96.6% | 99.1% | 87.9% | 88.6% | 97% | 103%
6 | c1ccc(N2CCN(c3nncc4ccccc34)CC2)nc1 | 104% | 104% | 104% | 105% | 103% | 117% | 104%
7 | Clc1ccc2c(Nc3ccc4oc(NCCN5CCCC5)nc4c3)ccnc2c1 | 95.1% | 101% | 78.4% | 68.9% | 55.7% | 76% | 81.7%
8 | O=[N+]([O-])c1ccc(N/N=C\c2ccccc2[N+](=O)[O-])nc1 | 101% | 107% | 107% | 88.8% | 102% | 107% | 104%
9 | COc1cc(Oc2cc(-c3cccnc3)ccc2NC(=O)Nc2ccc(F)cc2F)cc(OC)c1OC | 103% | 109% | 104% | 94.2% | 97.8% | 106% | 108%
10 | C/C(=C\CCc1ccsc1)CC/C=C(\C)CCCN1CCN(CCO)CC1 | 30.1% | 41% | -11.4% (active) | 26.3% | 26% | 19.8% | 27.1%
11 | ClC1C2CC(c3ccccc32)C1Cl (stereo not given) | 102% | 120% | 110% | 103% | 105% | 110% | 116%
12 | Cn1cc(-c2csc(-c3cn(C)c4ncccc34)n2)c2cc(Br)cnc21 | 95.2% | 55.2% | 89.4% | 70.2% | 90.6% | 98% | 83.1%
13 | O=C(CSc1nnc(Nc2ccccc2)s1)NCCc1ccc(F)cc1 | 109% | 101% | 103% | 109% | 99.8% | 99.3% | 111%
14 | Cc1nn(-c2ccc(Cl)cc2)c2nc3c(nc12)C(=O)c1ccccc1-3 | 82% | 67.5% | 83.4% | 49.1% | 39.9% | 52.5% | 78.8%
15 | COc1cc(C2CC(=O)Nc3c2cc(Br)c2ccccc32)cc(Br)c1OC (stereo not given) | 60.7% | -29.6% (active) | 17.6% | 17.3% | -5.31% (active) | 90.9% | 6.63% (active)
16 | O=C1c2ccccc2-c2c1nc1ccccc1[n+]2[O-] | 98.2% | 110% | 97.5% | 95.8% | 98.5% | 104% | 101%
17 | CCCCCCCCCCCCCCCCCC1=NC(C)(C)CN1CCO | 58.9% | -60.1% (active) | -60.4% (active) | -59.5% (active) | -67% (active) | -87.6% (active) | -76.3% (active)
18 | CCN1C[C@@H](C)n2c(c(O)c3c(=O)n(Cc4ccc(F)c(Cl)c4)nc(C(=O)NC)c32)C1=O | 9.6% (active) | 27.4% | 21.1% | 53.6% | 16.3% | 14.7% | 21%

Row | SMILES | growth [1] | growth [2] | growth [3] | growth [4] | growth [5] | growth [6] | growth [7]
19 | O=C1C(Cl)=C(N=Nc2c(Cl)c(O)c3ccccc3c2O)C(=O)c2ccccc21 | 62% | -31.7% (active) | 90% | 62.6% | 70.4% | 74.4% | 86.4%
20 | O=C1C[C@@H]2/C(=C(O)\C=C\c3ccccc3)C(=O)C=C[C@@H]2O1 | -40.5% (active) | -31.6% (active) | -33.2% (active) | 6.03% (active) | -90.6% (active) | 99.6% | -91% (active)
21 | CN1C(=O)C(=Cc2cn(Cc3ccccc3)c3ccc(Br)cc23)C(=O)N(C)C1=O | 102% | 102% | 108% | 87% | 101% | 107% | 102%
22 | c1csc([C@@H]2C[C@@H]3Cc4ccc5ccccc5c4N2O3)c1 | 112% | 87.1% | 98.5% | 99.8% | 101% | 105% | 103%
23 | CC1CC(C)/C(=N/NC(N)=O)C(C(O)CC2CCC(=O)NC2=O)C1 (stereo not given) | 53.1% | 34.3% | 34.3% | 36.7% | 24% | 58.8% | 32.3%
24 | CC(=O)n1c2ccccc2c2ccccc21 | 119% | 106% | 106% | 104% | 102% | 96.1% | 114%
25 | CN1CCN(Cc2ccc(NC(=O)c3[nH]ncc3Nc3ccnc4ccnn34)cc2)CC1 | 74.1% | 56.1% | 70.1% | 35.9% | 33.7% | 68.7% | 32.7%
26 | Cc1ccccc1-c1cc(Cc2ccccc2O)c(=O)[nH]n1 | 112% | 109% | 116% | 103% | 93.5% | 124% | 98.1%
27 | C=C1CC[C@@H]2[C@](C)(COC(C)=O)[C@H](OC(C)=O)CC[C@@]2(C)[C@@H]1CC(Nc1ccc(S(=O)(=O)Nc2cc(C)on2)cc1)C1=CCOC1=O (stereo not given in full) | 27.2% | 35% | 14.7% | 12.3% | -1.13% (active) | 68.3% | 30.5%
28 | COc1ccc(-n2nc3c(c2-c2ccc(OC)c(OC)c2)-c2oncc2CC3)cc1 | 77.5% | 78.6% | 99% | 80.8% | 87.9% | 104% | 77.7%
29 | CCN1CCN(c2cc(-c3cn[nH]c3-c3cc(C)cc(OC)c3)nc(-c3cccnc3)n2)CC1 | 92.9% | 81.2% | 82.6% | 82.6% | 38.4% | 91.3% | 50.6%
30 | CCN1C2=C(SC(=S)C1=C1SC(C(=O)OC)=C(C(=O)OC)S1)SC(=Nc1ccc(OC)cc1)C2=O | -80.5% (active) | -40.3% (active) | -67.4% (active) | 4.13% (active) | -80% (active) | -66.3% (active) | -89.1% (active)
31 | O=C(COC(=O)[C@H](C[Se][Se]C[C@H](NC(=O)c1ccc(Br)cc1F)C(=O)OCC(=O)c1ccc(F)cc1)NC(=O)c1ccc(Br)cc1F)c1ccc(F)cc1 | -93% (active) | -42.1% (active) | -95% (active) | -58.4% (active) | -72.4% (active) | -68.9% (active) | -99.1% (active)
32 | Cc1[nH]n(C(N)=S)c(=O)c1N=Nc1ccc(F)c(Cl)c1 | 143% | 107% | 111% | 103% | 95.5% | 95.7% | 90%
33 | O=C(C=C=Nc1ccccc1)C(=O)N=C=Cc1ccccc1 | -7.61% (active) | 50.7% | -26.3% (active) | 25.9% | -36.3% (active) | 74.1% | 81.5%
34 | COc1ccc(C2CC(c3ccc(OC)c(OC)c3)=NN2C(=O)c2cc(OC)c(OC)c(OC)c2)c(OC)c1 (stereo not given) | 63.2% | 3.86% (active) | 62.2% | 35.1% | 68.7% | 96.5% | 61.5%
35 | O=C1/C(=C/c2ccc([N+](=O)[O-])o2)Oc2ccc(Br)cc21 | -54.1% (active) | -40.7% (active) | -70.5% (active) | 16.7% | -64% (active) | 102% | 87.1%
